# Screening data (PubChem)
# TLR9-MyD88 inh: TLR9-MyD88 interaction inhibition; CHO BLA complementation TLR9-MyD88, CCF4 FRET ratio; inhibition, % at 4.98 µM; 0.21% of 340,000 active; AID 504734;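 active = inhibition above the mean over all tested compounds plus 3 SD, cut at about 21% in these data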;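 note: 0% = DMSO only wells and 100% = clavulanate BLA inhibitor control wells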
# TLR4-MyD88 BLA: blocks binding of human TLR4 to MyD88; HeLa CL3-4 TLR4/MyD88 BLA complementation, FRET ratio; inhibition, % at 8.4 µM; 0.18% of 200,000 active; AID 861; in the data active = inhibition above about 25%;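 note: 0% = vehicle and 100% = reference inhibitor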
# Target sequence (O00206 whole entry, looked up): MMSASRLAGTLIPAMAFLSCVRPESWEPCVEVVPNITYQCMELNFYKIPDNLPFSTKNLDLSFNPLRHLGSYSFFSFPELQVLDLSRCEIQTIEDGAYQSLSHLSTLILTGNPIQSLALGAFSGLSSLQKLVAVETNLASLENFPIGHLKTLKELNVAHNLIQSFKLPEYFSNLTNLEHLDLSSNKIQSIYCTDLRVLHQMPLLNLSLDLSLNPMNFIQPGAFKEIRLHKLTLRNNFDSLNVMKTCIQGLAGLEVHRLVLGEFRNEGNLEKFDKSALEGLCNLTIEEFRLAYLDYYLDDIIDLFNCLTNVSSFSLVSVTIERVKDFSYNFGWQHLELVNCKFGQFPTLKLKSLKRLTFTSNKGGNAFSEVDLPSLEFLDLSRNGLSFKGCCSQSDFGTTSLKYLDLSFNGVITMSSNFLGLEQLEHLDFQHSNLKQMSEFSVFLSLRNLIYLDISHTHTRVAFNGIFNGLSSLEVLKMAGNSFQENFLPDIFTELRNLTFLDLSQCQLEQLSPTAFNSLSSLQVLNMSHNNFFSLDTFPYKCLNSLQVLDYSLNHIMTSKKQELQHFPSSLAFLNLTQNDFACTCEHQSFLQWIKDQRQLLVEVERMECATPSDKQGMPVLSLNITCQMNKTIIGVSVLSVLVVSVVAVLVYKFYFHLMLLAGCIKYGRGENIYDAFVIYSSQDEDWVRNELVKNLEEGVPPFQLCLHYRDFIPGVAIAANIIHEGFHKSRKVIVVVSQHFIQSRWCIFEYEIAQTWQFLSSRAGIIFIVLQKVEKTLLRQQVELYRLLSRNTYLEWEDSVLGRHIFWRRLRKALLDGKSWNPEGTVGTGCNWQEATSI
# Target sequence (Q99836 whole entry, looked up): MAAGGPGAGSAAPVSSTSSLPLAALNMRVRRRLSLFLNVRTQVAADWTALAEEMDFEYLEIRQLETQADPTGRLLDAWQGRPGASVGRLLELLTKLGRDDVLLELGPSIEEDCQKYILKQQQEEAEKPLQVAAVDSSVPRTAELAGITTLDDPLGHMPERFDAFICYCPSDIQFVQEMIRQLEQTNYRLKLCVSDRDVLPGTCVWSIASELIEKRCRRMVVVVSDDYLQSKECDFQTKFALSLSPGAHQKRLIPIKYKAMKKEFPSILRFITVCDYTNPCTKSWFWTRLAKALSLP
# Myeloid diff MLP: myeloid differentiation induction; AID 624256; calls only at 10 µM; 1% of 360,000 active; ER-HoxA9 myeloid progenitors, lysozyme-GFP differentiation, flow cytometry;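 active = normalized GFP-positive differentiation at or above the plate's own cutoff, the solvent-only control mean plus 3 SD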;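 note: cells exposed to compound for four days before flow analysis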
# ABCB6 inh 2: blocks the human ABCB6 transporter; fluorescence ratio to DMSO, % at 10 µM; AID 602162; 0.19% of 360,000 active; K562-ABCB6 porphyrin accumulation, flow cytometry, 1 h; stronger effect = lower value;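 active = fluorescence ratio to DMSO below 75%, the collection mean minus 3 SD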;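 note: signal is porphyrin accumulated inside mitochondria; 100% equals median channel fluorescence of DMSO control wells; lower ratio means ABCB6 inhibition with less porphyrin fluorescence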
# NOD2 RIPK2 PPI: inhibitors of human NOD2-RIPK2 interaction. AID 624267. inhibition, % at 4.98 µM. 0.38% of 360,000 active. O43353. CHO BLA complementation NOD2-RIPK2, CCF4 ratio; in the data active = inhibition above about 21%;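 note: 0% = vehicle only and 100% = reference blocker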
# Myeloid diff CP1: promotes myeloid progenitor differentiation; shares compounds with Myeloid diff MLP; ER-HoxA9 myeloid progenitors, GFP/Mac1 double-positive flow; calls only; 2% of 2,300 active; AID 651706;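 active = share of green or green-and-red cells above 9 and 9% in run 1 or 4 and 3% in run 2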
# GFP autofluor: flagged as fluorescent in myeloid differentiation counter-screen. 7.4% of 2,300 active. AID 651707. shares compounds with Myeloid diff MLP. ER-HoxA9 myeloid progenitors, no estrogen, GFP autofluorescence flow cytometry; vehicle wells 0%, positive control 100%. fluorescence response, % (concentration not given with the values);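 active = over 5% cells positive for green fluorescent reporter, or over 2% positive for both it and APC stain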;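 note: range taken on the double positive population between DMSO and positive control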
# * marks the source's active call; other numbers are inactive results; i = inactive; nt = not tested or not shown; + = active, no number. In the library only some 1.7% were active in any assay of this set; here they are far more common.
SMILES,TLR9-MyD88 inh,TLR4-MyD88 BLA,Myeloid diff MLP,ABCB6 inh 2,NOD2 RIPK2 PPI,Myeloid diff CP1,GFP autofluor
CN1CCN(c2ccccc2/C=C2/C(=O)Nc3ccccc32)CC1,-6.4,nt,i,98.0,0.5,i,82.7*
CC(C)(C)NC(=O)C1c2ccccc2OCC(=O)N1Cc1ccc2c(c1)OCO2 (centres undefined),nt,nt,i,97.0,-0.6,nt,nt
NC1=NC(=Nc2cccc(S(N)(=O)=O)c2)c2ccccc21,-4.3,nt,i,101.0,1.3,nt,nt
CCOC(=O)c1c(C)[nH]c(N=Nc2ccc(OC)cc2)c1C,3.8,nt,i,98.0,-1.8,nt,nt
O=C(Nc1ccccc1)/C(=C/c1cccc(Br)c1)NC(=O)c1ccco1,0.9,-6.7,+,171.0,-4.5,i,0.4
CN(C)c1ccc(S(=O)(=O)NCC(=O)N2CCN(c3ccccc3)CC2)cc1[N+](=O)[O-],3.9,nt,+,98.0,-8.3,i,0.3
Cc1ccc(CNc2nc(NCC3CC3)nc3ccsc23)c(C)c1,nt,nt,+,97.0,7.5,i,0.0
CCN1C(=O)C2(C(C#N)=C(N)Oc3n[nH]c(-c4ccc(Cl)cc4)c32)c2ccccc21 (centres undefined),-6.5,-14.3,i,96.0,-2.3,nt,nt
CC1CCC2(CC1)NC(=O)N(NC(=O)c1cc3ccccc3o1)C2=O (centres undefined),-10.7,nt,i,98.0,4.2,nt,nt
COc1cccc(CNC(=O)CN(C)S(=O)(=O)c2cnc[nH]2)c1,-1.2,-2.6,+,99.0,-11.0,i,0.6
COCC(=O)Nc1c(C(=O)Nc2cccc(OC)c2)oc2ccccc12,6.2,4.8,i,99.0,1.6,i,0.0
CCCCOc1ccc(CN2CCSCC2)cc1,-5.7,nt,i,99.0,-12.7,nt,nt
O=C(COC(=O)C12CC3CC(CC(O)(C3)C1)C2)Nc1cccc(Br)c1,3.6,nt,i,99.0,3.4,nt,nt
COc1ccc(-n2c(C)nnc2SCC(=O)N2C(C)CCCC2C)cc1 (centres undefined),-0.9,8.2,+,101.0,-9.7,i,0.3
COc1ccccc1C(=O)NCCC(=O)N1CCN(c2ccccc2O)CC1,-9.0,nt,i,95.0,-3.9,nt,nt
COc1cccc(NC(=S)N2CCN(C/C=C/c3ccccc3)CC2)c1,-11.7,6.4,i,90.0,7.0,nt,nt
Cc1cc(N2CCCC2)nc(-c2ccccc2O)n1,-2.5,-3.8,i,112.0,-9.6,nt,nt
Cc1ccc(CNC(=O)c2cc3c(=O)n4ccccc4nc3n(Cc3ccco3)c2=N)cc1,1.0,nt,i,92.0,4.4,nt,nt
COc1cccc(C(O)c2nc(-c3ccccc3OC)cs2)c1 (centres undefined),nt,nt,i,103.0,-15.4,nt,nt
O=C1CN(C(=O)COC(=O)c2cc(Cl)ccc2[N+](=O)[O-])c2ccccc2N1,-9.3,nt,i,99.0,0.7,nt,nt
O=c1oc(-c2cccs2)nc2c1cnn2-c1ccccc1,9.5,8.6,i,98.0,-6.6,i,1.1
CC12C=CC(=O)C=C1CCC1C2C(O)CC2(C)C1CCC2(O)C(=O)CO (centres undefined),-1.2,nt,i,99.0,4.8,nt,nt
O=C(O)c1ccc(C(=O)Nc2cccc3ccccc23)c(C(=O)O)c1,-4.8,nt,i,104.0,-2.8,nt,nt
COc1ccc(/C=C/C(=O)NCc2cccnc2)cc1,-3.7,-3.8,i,96.0,-1.0,nt,nt
Cc1cc(/C=C2\SC(=S)NC2=O)c(C)n1-c1ccccc1,nt,nt,i,126.0,-1.7,i,6.9*
CCCCOC(=O)c1cc(C)nc2ccc(Br)cc12,-5.1,1.5,i,97.0,-6.5,nt,nt
c1coc(CNC2C3CC4CC(C3)CC2C4)c1 (centres undefined),-1.5,-0.1,i,89.0,0.5,i,0.2
